Source: PubChem
14-3-3 Bad PPI: inhibitors of 14-3-3 zeta/Bad binding, primary screen, biochemical, TR-FRET, bovine 14-3-3 zeta; inhibition, % at 21.7 µM; 14-3-3 protein zeta/delta (Bos taurus), P63103; AID 781, 2007; 0.71% of 220,000 active; TR-FRET 14-3-3zeta/Dy647-pBad peptide displacement, 1 h;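 active means inhibition above about 70%, limit read from the data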
Mcl1 Bid PPI: Mcl-1/Bid binding inhibitors, primary screen, biochemical, TR-FRET, 1536-well; Induced myeloid leukemia cell differentiation protein Mcl-1 (Homo sapiens), Q07820; TR-FRET Mcl-1/Bid-Dy647 peptide binding; inhibition, % at 21.7 µM; 0.97% of 220,000 active;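 active means compounds that cut the binding signal by more than half at the single screening dose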;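 further: His-tagged Mcl-1 with europium anti-His antibody binding Bid BH3 peptide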
Mcl1-Noxa inh: Mcl-1/Noxa binding inhibitors, primary screen, biochemical, TR-FRET, 1536-well. 1.5% of 220,000 active. Induced myeloid leukemia cell differentiation protein Mcl-1 (Homo sapiens), Q07820. inhibition, % at 21.7 µM. TR-FRET Mcl-1/Noxa peptide binding, 2 h. AID 1022, 2008;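 active means compounds that cut the protein-peptide binding signal by more than 50% relative to plate controls in a single-dose test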;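 further: His-tagged Mcl-1 with rhodamine Noxa BH3 peptide and terbium anti-His antibody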
eIF4E 4G PPI: eIF4E–eIF4G protein interaction inhibitors, primary screen, biochemical, uHTS, TR-FRET, eIF4GI fragment; Eukaryotic translation initiation factor 4E (Mus musculus) + Eukaryotic translation …; TR-FRET eIF4E-eIF4GI(517-606) binding, 2 h; inhibition, % at 21.7 µM; 0.37% of 220,000 active; AID 782, 2007
Mcl-1 Bim block: inhibitors of Bim peptide binding to Mcl-1, primary screen, biochemical, bead-based flow cytometry, multiplex; 0.1% of 190,000 active; inhibition, % at 10 µM; Bim peptide-Mcl-1 binding; Induced myeloid leukemia cell differentiation protein Mcl-1 (Homo sapiens), Q07820; in the data active means inhibition above about 40%
NCF1 inh: p47phox/p22phox peptide binding inhibitors, primary screen, biochemical, uHTS, NADPH oxidase regulatory subunit. inhibition, % at 24.7 µM. Neutrophil cytosol factor 1 (Homo sapiens), P14598. 0.53% of 220,000 active. fluorescence polarization, 2 h
A number is an active result; [ ] = remark or other dose. Hits are enriched below; roughly 3.4% of the tested compounds scored in any of these assays.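 How the source made its calls, unless noted: active means inhibition above about 30% (limit read from the data); inactive means the rest.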

What do the screens show for `C/C(=N/NC(=O)CNC(=O)c1ccccn1)c1cccc([N+](=O)[O-])c1`?
14-3-3 Bad PPI: inactive; Mcl1 Bid PPI: inactive; Mcl1-Noxa inh: inactive; eIF4E 4G PPI: inactive; Mcl-1 Bim block: inactive; NCF1 inh: inactive

How did CN(C)C(CNC(=S)Nc1cccc(Cl)c1)c1cccnc1 (stereo not given) do in these assays?
14-3-3 Bad PPI: inactive; Mcl1 Bid PPI: inactive; Mcl1-Noxa inh: inactive; eIF4E 4G PPI: inactive; Mcl-1 Bim block: inactive; NCF1 inh: inactive

How did CC(=O)Nc1ccc2nc(NC(=O)COc3ccc([N+](=O)[O-])cc3)sc2c1 do in these assays?
14-3-3 Bad PPI: inactive; Mcl1 Bid PPI: inactive; Mcl1-Noxa inh: 56.2; eIF4E 4G PPI: inactive; Mcl-1 Bim block: inactive; NCF1 inh: inactive

How did COc1cc(C2NC(=O)C(C#N)=C(Nc3cccc(C)c3)S2)ccc1O (stereo not given) do in these assays?
14-3-3 Bad PPI: inactive; Mcl1 Bid PPI: inactive; Mcl1-Noxa inh: inactive; eIF4E 4G PPI: inactive; NCF1 inh: inactive

How did O=S(=O)(c1ccc(-c2ccon2)s1)N1CCN(c2ccncc2)CC1 do in these assays?
14-3-3 Bad PPI: inactive; Mcl1 Bid PPI: inactive; Mcl1-Noxa inh: 72; eIF4E 4G PPI: inactive; NCF1 inh: inactive

How did CCCCN(CC)CCNC(=O)c1cc2c(C)nc3ccccc3c2o1 do in these assays?
14-3-3 Bad PPI: inactive; Mcl1 Bid PPI: inactive; Mcl1-Noxa inh: 70.8; eIF4E 4G PPI: inactive; Mcl-1 Bim block: inactive; NCF1 inh: inactive

Results for COc1ccc(Cc2nc3ccccc3n2CC(=O)N/N=C/c2ccc(C)cc2O)cc1OC ?
14-3-3 Bad PPI: 83.1; Mcl1 Bid PPI: inactive; Mcl1-Noxa inh: inactive; eIF4E 4G PPI: inactive; Mcl-1 Bim block: inactive; NCF1 inh: inactive

How did O=C(COc1cccc(Br)c1)NN=C1c2ccccc2-c2ccccc21 do in these assays?
14-3-3 Bad PPI: inactive; Mcl1 Bid PPI: inactive; Mcl1-Noxa inh: inactive; eIF4E 4G PPI: inactive; Mcl-1 Bim block: inactive; NCF1 inh: 68.2

What do the screens show for `CC(=O)/C(C#N)=C1\NC(=O)C(Cc2cc(Cl)ccc2Cl)S1` (stereo not given)?
14-3-3 Bad PPI: inactive; Mcl1 Bid PPI: inactive; Mcl1-Noxa inh: inactive; eIF4E 4G PPI: inactive; NCF1 inh: inactive

Results for CCOc1ccc(N(CC(=O)N2CCN(c3ccccc3)CC2)S(=O)(=O)c2c(C)noc2C)cc1 ?
14-3-3 Bad PPI: inactive; Mcl1 Bid PPI: inactive; Mcl1-Noxa inh: inactive; eIF4E 4G PPI: inactive; Mcl-1 Bim block: inactive; NCF1 inh: 43

Results for CCNC(=S)N1CCC(C(=O)c2ccc3c(c2)OCCO3)CC1 ?
14-3-3 Bad PPI: inactive; Mcl1 Bid PPI: inactive; Mcl1-Noxa inh: inactive; eIF4E 4G PPI: inactive; Mcl-1 Bim block: inactive; NCF1 inh: inactive

Results for Cc1cccc(OCCSc2nc(N)cc(N)n2)c1 ?
14-3-3 Bad PPI: inactive; Mcl1 Bid PPI: inactive; Mcl1-Noxa inh: inactive; eIF4E 4G PPI: inactive; NCF1 inh: inactive

What do the screens show for `Cc1cc(C(=O)CSc2nnc(-c3cccs3)n2Cc2ccccc2)c(C)n1C`?
14-3-3 Bad PPI: inactive; Mcl1 Bid PPI: inactive; Mcl1-Noxa inh: inactive; eIF4E 4G PPI: inactive; Mcl-1 Bim block: inactive; NCF1 inh: inactive

Results for CCOC(=O)c1c(C)oc2c1c(C(c1ccncc1)N1CCOCC1)c(O)c1ccccc12 (stereo not given) ?
14-3-3 Bad PPI: inactive; Mcl1 Bid PPI: 82; Mcl1-Noxa inh: 98; eIF4E 4G PPI: inactive; Mcl-1 Bim block: inactive; NCF1 inh: inactive

What do the screens show for `CCOC(=O)c1sc(NC(=O)c2ccncc2)c(C#N)c1C`?
14-3-3 Bad PPI: inactive; Mcl1 Bid PPI: inactive; Mcl1-Noxa inh: 54; eIF4E 4G PPI: inactive; Mcl-1 Bim block: inactive; NCF1 inh: inactive

How did c1ccc(-c2nccc(-c3ccc(-n4cnc5ccccc54)cc3)n2)cc1 do in these assays?
14-3-3 Bad PPI: 95.8; Mcl1 Bid PPI: 54.8; Mcl1-Noxa inh: inactive; eIF4E 4G PPI: inactive; Mcl-1 Bim block: inactive; NCF1 inh: 45.8

Results for CCOC(=O)c1c(NC(=O)CSc2nnc(C)s2)sc2c1CCN(C)C2 ?
14-3-3 Bad PPI: inactive; Mcl1 Bid PPI: inactive; Mcl1-Noxa inh: 68; eIF4E 4G PPI: inactive; Mcl-1 Bim block: inactive; NCF1 inh: inactive

What do the screens show for `COc1ccc(C(=O)ON=C2C=C(C)C(=O)C(C)=C2)cc1`?
14-3-3 Bad PPI: inactive; Mcl1 Bid PPI: inactive; Mcl1-Noxa inh: inactive; eIF4E 4G PPI: inactive; Mcl-1 Bim block: inactive; NCF1 inh: inactive

Results for Cc1ccc(NC(=O)CSc2nnc(CNC(=O)c3c(F)cccc3Cl)o2)cc1 ?
14-3-3 Bad PPI: inactive; Mcl1 Bid PPI: inactive; Mcl1-Noxa inh: inactive; eIF4E 4G PPI: inactive; Mcl-1 Bim block: inactive; NCF1 inh: inactive

Results for COc1ccc(NC(=O)c2cc(OC)c(OC)c(OC)c2)cc1S(=O)(=O)N1CCCCC1 ?
14-3-3 Bad PPI: inactive; Mcl1 Bid PPI: inactive; Mcl1-Noxa inh: inactive; eIF4E 4G PPI: inactive; Mcl-1 Bim block: inactive; NCF1 inh: inactive

What do the screens show for `C=CCOc1c(OC)cc(/C=N/Nc2cccc(C(=O)O)c2)c(Br)c1Br`?
14-3-3 Bad PPI: inactive; Mcl1 Bid PPI: 78; Mcl1-Noxa inh: 88; eIF4E 4G PPI: inactive; Mcl-1 Bim block: inactive; NCF1 inh: inactive

What do the screens show for `Cc1cccc(N/N=C/c2ccc(O)c(O)c2O)c1`?
14-3-3 Bad PPI: inactive; Mcl1 Bid PPI: inactive; Mcl1-Noxa inh: 53; eIF4E 4G PPI: inactive; NCF1 inh: inactive

How did CCNC(=S)N1CCCC(C(N)=O)C1 (stereo not given) do in these assays?
14-3-3 Bad PPI: inactive; Mcl1 Bid PPI: inactive; Mcl1-Noxa inh: inactive; eIF4E 4G PPI: inactive; Mcl-1 Bim block: inactive; NCF1 inh: inactive

What do the screens show for `O=C1CSC(c2cccnc2)N1c1ccc(Cl)cc1` (stereo not given)?
14-3-3 Bad PPI: inactive; Mcl1 Bid PPI: 79; Mcl1-Noxa inh: inactive; eIF4E 4G PPI: inactive; Mcl-1 Bim block: inactive; NCF1 inh: inactive

Results for Cc1ccc(S(=O)(=O)C(C#N)=C2N(C)c3ccccc3N2C)cc1 ?
14-3-3 Bad PPI: inactive; Mcl1 Bid PPI: inactive; Mcl1-Noxa inh: inactive; eIF4E 4G PPI: inactive; Mcl-1 Bim block: inactive; NCF1 inh: inactive

How did COC(=O)Cn1ncn2cccc2c1=O do in these assays?
14-3-3 Bad PPI: inactive; Mcl1 Bid PPI: inactive; Mcl1-Noxa inh: inactive; eIF4E 4G PPI: inactive; Mcl-1 Bim block: inactive; NCF1 inh: inactive

Results for N#Cc1ccccc1Oc1ccccc1C=O ?
14-3-3 Bad PPI: inactive; Mcl1 Bid PPI: inactive; Mcl1-Noxa inh: inactive; eIF4E 4G PPI: inactive; Mcl-1 Bim block: inactive; NCF1 inh: inactive

How did O=c1c2ccccc2c(C=Nc2cccc(O)c2)c(O)n1-c1ccc2c(c1)OCO2 do in these assays?
14-3-3 Bad PPI: inactive; Mcl1 Bid PPI: 60; Mcl1-Noxa inh: inactive; eIF4E 4G PPI: inactive; Mcl-1 Bim block: inactive; NCF1 inh: inactive
